# Data reported in paper PMC7862700, “An all-to-all approach to the identification of sequence-specific readers for epigenetic DNA modifications on cytosine”.
# Key:
# Assay in all cases: DAPPL (digital affinity profiling via proximity ligation, sequencing); 10 mM Tris-HCl pH 7.5, 50 mM NaCl, 1 mM DTT, 4% glycerol, room temperature, 30 min; GST-TFs on glutathione beads, 16-mer random dsDNA library, 0.1% formaldehyde crosslink after washing; high values mean tight binding
# FEV = target: T1, FEV (Homo sapiens, UniProt Q99581 1-238); settings: protein: recombinant; tags: N-terminal GST; dsDNA, one strand shown
# T1 sequence: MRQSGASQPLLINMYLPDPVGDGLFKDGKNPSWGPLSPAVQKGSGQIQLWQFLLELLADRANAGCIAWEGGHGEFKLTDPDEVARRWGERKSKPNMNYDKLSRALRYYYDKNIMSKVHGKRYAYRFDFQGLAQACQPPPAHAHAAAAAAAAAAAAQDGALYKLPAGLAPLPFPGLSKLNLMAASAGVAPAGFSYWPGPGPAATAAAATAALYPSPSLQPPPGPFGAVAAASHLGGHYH
# How it was run: (§1)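 Sequencing on an Illumina NextSeq500 followed washing, crosslinking with 0.1% formaldehyde, proximity ligation (BsaI/T4 ligase, 1 h, 37 °C) and PCR amplification of pools that had been incubated for 30 min at room temperature with 200 nmole of a random double-stranded 16-mer DNA library in Tris/NaCl/DTT/glycerol buffer. Each pool held DNA-barcoded human transcription factors, expressed in yeast as GST fusions and captured on glutathione beads, plus a tag-only sample. Binding signal is a hexamer's read frequency for a factor divided by its frequency in the tag-only sample.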
# ETV5 = ETV5 (Homo sapiens, UniProt P41161 1-510); settings: protein: recombinant; tags: N-terminal GST; dsDNA, one strand shown
# How it was run: as §1
# HSF1 = HSF1 (Homo sapiens, UniProt Q00613 1-529); settings: protein: recombinant; tags: N-terminal GST; chain copies: 3; dsDNA, one strand shown
# How it was run: as §1
# SPIC = target: T2, SPIC (Homo sapiens, UniProt Q8N5J4 1-248); settings: protein: recombinant; tags: N-terminal GST; dsDNA, one strand shown
# T2 sequence: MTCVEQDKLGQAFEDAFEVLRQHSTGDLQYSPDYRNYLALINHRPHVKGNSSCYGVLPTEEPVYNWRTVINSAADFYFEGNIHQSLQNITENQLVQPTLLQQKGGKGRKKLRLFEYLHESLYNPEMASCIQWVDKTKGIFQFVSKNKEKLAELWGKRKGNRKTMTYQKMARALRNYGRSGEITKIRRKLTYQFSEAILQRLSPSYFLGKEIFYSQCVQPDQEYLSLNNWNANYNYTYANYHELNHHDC
# How it was run: as §1
# ELF4 = ELF4 (Homo sapiens, UniProt Q99607 1-663); settings: protein: recombinant; tags: N-terminal GST; dsDNA, one strand shown
# How it was run: as §1
# ELK4 = target: T3, ELK4 (Homo sapiens, UniProt P28324-2 1-405); settings: protein: recombinant; tags: N-terminal GST; dsDNA, one strand shown
# T3 sequence: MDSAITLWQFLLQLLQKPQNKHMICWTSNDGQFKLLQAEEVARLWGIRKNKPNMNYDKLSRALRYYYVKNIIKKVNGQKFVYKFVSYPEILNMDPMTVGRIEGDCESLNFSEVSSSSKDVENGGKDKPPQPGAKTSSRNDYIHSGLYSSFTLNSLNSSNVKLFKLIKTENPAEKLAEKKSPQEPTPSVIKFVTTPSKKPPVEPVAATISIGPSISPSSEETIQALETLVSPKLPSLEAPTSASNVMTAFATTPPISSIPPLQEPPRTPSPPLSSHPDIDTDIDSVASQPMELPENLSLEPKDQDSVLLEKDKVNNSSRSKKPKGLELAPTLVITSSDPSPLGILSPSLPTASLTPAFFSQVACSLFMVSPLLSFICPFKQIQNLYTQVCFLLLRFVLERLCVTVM
# How it was run: as §1
# ETV2 = target: T4, ETV2 (Homo sapiens, UniProt O00321 1-342); settings: protein: recombinant; tags: N-terminal GST; dsDNA, one strand shown
# T4 sequence: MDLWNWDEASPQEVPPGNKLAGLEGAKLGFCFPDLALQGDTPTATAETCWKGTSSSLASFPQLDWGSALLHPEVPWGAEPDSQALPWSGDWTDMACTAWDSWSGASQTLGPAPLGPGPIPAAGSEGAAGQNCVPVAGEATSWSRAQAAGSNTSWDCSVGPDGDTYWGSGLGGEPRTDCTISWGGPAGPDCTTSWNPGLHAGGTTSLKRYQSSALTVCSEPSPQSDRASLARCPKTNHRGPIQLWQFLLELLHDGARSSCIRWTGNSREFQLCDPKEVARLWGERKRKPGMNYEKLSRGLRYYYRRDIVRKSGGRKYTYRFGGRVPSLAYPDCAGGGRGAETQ
# How it was run: as §1
# ELF3 = target: T5, ELF3 (Homo sapiens, UniProt P78545 1-371); settings: protein: recombinant; tags: N-terminal GST; dsDNA, one strand shown
# T5 sequence: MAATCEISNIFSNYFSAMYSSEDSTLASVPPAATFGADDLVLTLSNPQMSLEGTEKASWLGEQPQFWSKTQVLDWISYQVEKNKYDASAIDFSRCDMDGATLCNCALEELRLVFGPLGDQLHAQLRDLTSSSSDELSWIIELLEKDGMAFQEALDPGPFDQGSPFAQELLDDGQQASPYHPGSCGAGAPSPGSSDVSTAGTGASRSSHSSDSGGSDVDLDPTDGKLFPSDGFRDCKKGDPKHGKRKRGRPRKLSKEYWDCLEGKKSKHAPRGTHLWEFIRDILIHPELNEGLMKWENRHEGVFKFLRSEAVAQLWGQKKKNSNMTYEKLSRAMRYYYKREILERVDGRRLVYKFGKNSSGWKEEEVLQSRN
# How it was run: as §1
# CRX = CRX (Homo sapiens, UniProt O43186 1-299); settings: protein: recombinant; tags: N-terminal GST; dsDNA, one strand shown
# How it was run: as §1
# ETV1 = ETV1 (Homo sapiens, UniProt P50549 1-477); settings: protein: recombinant; tags: N-terminal GST; dsDNA, one strand shown
# How it was run: as §1
# ERF = target: T6, ERF (Homo sapiens, UniProt P50548 1-548); settings: protein: recombinant; tags: N-terminal GST; dsDNA, one strand shown
# T6 sequence: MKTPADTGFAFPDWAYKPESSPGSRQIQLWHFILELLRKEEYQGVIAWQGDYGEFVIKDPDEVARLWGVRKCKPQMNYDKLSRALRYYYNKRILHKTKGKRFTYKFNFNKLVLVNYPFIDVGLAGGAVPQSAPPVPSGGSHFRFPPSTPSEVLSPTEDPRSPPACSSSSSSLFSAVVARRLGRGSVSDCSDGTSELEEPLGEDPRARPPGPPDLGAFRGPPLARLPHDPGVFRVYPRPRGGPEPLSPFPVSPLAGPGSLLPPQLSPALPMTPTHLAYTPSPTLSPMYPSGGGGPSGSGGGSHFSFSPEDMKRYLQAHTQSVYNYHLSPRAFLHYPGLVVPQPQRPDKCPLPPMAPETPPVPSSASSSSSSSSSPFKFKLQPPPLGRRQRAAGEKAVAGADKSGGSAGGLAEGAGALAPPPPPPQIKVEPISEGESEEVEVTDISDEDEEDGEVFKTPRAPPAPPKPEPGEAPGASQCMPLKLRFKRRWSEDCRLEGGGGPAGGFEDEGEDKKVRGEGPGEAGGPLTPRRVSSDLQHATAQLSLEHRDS
# How it was run: as §1
# ETV3L = target: T7, ETV3L (Homo sapiens, UniProt Q6ZN32 1-361); settings: protein: recombinant; tags: N-terminal GST; dsDNA, one strand shown
# T7 sequence: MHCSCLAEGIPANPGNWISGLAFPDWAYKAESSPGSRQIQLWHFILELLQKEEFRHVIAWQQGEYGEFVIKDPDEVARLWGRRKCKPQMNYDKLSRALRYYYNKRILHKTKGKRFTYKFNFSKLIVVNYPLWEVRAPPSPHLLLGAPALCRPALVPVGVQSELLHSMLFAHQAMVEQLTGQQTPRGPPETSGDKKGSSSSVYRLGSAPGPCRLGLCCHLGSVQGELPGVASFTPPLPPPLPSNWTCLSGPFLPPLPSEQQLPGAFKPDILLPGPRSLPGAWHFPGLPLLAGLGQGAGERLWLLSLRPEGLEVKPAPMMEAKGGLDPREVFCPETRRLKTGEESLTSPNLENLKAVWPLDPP
# How it was run: as §1
# ETS2 = target: T8, ETS2 (Homo sapiens, UniProt P15036 1-469); settings: protein: recombinant; tags: N-terminal GST; dsDNA, one strand shown
# T8 sequence: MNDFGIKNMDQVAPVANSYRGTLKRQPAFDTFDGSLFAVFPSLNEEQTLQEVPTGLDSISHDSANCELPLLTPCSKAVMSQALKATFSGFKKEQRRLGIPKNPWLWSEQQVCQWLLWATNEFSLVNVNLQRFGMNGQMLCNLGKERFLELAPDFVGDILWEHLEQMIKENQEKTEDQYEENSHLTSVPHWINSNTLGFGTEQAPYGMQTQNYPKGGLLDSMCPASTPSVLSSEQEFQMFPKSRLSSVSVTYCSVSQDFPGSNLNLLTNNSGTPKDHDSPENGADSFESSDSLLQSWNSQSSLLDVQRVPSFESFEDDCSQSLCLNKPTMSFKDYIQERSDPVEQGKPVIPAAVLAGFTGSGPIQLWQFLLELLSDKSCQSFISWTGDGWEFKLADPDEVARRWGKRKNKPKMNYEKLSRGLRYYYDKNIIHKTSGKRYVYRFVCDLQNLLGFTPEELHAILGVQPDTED
# How it was run: as §1
# SPDEF = target: T9, SPDEF (Homo sapiens, UniProt O95238 1-335); settings: protein: recombinant; tags: N-terminal GST; dsDNA, one strand shown
# T9 sequence: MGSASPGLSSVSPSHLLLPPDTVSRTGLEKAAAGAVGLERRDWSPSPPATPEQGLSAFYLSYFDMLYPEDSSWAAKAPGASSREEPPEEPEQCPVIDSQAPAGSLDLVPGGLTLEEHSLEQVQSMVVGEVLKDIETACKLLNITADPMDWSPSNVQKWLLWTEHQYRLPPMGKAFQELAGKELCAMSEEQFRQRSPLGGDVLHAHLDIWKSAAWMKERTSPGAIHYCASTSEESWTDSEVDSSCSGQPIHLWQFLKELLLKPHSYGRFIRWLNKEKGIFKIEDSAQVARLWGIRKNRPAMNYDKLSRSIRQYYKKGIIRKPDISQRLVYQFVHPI
# How it was run: as §1
# ETV7 = target: T10, ETV7 (Homo sapiens, UniProt Q9Y603 1-341); settings: protein: recombinant; tags: N-terminal GST; dsDNA, one strand shown
# T10 sequence: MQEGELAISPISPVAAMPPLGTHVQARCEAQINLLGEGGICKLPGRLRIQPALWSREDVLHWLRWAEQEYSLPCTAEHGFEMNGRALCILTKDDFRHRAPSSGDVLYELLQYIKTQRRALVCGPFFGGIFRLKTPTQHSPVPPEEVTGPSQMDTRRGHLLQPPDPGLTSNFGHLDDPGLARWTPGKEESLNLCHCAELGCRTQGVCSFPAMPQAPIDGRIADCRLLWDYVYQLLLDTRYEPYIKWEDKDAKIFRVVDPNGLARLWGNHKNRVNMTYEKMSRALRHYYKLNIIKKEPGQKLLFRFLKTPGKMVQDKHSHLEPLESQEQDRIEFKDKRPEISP
# How it was run: as §1
# ELF5 = target: T11, ELF5 (Homo sapiens, UniProt Q9UKW6-2 1-255); settings: protein: recombinant; tags: N-terminal GST; dsDNA, one strand shown
# T11 sequence: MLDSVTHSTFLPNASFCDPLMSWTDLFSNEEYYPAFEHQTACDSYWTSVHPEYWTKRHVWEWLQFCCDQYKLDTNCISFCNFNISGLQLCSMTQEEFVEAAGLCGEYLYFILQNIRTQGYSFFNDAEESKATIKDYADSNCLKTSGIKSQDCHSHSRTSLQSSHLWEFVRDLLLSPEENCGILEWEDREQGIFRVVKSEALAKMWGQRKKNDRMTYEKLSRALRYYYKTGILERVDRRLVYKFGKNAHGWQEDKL
# How it was run: as §1
# ETV3 = target: T12, ETV3 (Homo sapiens, UniProt P41162-2 1-143); settings: protein: recombinant; tags: N-terminal GST; dsDNA, one strand shown
# T12 sequence: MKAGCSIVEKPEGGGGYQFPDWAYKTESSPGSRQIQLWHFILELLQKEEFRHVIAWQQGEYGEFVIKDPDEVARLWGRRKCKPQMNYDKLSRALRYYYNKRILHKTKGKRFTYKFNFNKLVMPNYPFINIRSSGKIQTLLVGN
# How it was run: as §1
# ETV6 = ETV6 (Homo sapiens, UniProt P41212 1-452); settings: protein: recombinant; tags: N-terminal GST; dsDNA, one strand shown
# How it was run: as §1
# Chain of ETV5 (P41161 whole entry): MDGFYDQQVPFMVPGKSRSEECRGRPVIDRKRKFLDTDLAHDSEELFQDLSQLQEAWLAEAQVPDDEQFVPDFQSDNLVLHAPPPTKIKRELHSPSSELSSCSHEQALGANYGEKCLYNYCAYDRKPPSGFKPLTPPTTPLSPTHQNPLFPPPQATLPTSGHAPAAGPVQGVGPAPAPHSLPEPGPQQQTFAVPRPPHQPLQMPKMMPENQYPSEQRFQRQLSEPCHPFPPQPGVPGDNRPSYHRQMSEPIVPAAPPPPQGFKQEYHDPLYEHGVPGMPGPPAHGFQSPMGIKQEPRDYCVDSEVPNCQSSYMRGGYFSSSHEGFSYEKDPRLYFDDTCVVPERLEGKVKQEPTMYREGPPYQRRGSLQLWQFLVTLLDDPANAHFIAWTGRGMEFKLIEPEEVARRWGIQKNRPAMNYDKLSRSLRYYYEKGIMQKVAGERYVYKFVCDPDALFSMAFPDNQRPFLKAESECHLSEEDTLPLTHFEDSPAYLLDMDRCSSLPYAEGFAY
# Chain of HSF1 (Q00613 whole entry): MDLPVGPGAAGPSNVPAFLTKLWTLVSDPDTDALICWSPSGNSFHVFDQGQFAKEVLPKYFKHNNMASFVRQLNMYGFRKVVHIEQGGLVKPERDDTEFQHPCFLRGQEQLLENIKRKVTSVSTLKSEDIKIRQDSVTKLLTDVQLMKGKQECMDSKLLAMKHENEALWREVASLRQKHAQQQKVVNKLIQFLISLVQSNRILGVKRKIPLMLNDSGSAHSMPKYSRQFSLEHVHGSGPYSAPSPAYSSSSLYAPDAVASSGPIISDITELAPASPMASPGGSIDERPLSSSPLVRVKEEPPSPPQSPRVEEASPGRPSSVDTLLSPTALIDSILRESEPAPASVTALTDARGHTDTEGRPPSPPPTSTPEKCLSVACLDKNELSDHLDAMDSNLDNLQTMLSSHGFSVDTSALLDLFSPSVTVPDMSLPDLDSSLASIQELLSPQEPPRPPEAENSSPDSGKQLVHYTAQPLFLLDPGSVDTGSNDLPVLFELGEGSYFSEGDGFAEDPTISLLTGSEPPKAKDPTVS
# Chain of CRX (O43186 whole entry): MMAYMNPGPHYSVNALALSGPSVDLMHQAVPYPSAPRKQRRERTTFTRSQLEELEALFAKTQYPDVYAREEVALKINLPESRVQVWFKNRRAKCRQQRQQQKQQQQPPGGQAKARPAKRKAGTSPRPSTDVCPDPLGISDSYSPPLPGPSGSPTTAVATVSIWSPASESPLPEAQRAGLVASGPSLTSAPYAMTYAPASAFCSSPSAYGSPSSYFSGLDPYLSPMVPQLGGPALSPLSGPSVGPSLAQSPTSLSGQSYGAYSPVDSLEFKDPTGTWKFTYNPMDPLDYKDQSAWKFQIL
# Chain of ETV1 (P50549 whole entry): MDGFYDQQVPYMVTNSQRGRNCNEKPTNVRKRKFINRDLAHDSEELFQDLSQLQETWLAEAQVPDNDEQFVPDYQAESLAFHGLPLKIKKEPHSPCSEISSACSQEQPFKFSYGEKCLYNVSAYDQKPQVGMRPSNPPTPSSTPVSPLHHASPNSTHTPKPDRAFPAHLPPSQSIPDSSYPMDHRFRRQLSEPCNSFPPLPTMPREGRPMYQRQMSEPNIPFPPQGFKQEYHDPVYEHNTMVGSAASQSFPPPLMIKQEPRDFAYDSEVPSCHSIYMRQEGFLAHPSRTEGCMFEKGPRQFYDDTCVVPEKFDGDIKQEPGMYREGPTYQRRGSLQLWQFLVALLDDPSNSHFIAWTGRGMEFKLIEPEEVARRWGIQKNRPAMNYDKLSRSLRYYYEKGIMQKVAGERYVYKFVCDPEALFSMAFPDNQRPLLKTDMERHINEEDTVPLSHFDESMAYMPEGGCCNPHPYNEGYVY
# Chain of ELF4 (Q99607 whole entry): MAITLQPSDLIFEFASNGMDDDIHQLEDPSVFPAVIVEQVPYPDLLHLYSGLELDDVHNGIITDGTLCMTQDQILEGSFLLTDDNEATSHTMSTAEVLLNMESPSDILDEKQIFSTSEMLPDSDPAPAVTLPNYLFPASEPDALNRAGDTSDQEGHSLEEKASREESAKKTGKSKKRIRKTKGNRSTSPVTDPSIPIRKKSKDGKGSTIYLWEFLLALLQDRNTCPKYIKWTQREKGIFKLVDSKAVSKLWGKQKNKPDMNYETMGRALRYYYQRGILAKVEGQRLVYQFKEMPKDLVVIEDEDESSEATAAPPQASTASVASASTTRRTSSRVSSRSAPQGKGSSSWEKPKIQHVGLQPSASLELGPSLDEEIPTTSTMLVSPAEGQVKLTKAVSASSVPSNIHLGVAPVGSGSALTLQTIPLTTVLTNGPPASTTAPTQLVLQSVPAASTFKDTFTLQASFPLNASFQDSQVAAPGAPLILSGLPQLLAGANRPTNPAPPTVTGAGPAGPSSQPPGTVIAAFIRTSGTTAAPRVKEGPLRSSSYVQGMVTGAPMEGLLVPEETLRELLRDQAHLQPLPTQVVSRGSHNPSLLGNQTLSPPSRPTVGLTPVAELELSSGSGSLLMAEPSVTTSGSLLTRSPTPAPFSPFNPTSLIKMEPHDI
# Chain of ETV6 (P41212 whole entry): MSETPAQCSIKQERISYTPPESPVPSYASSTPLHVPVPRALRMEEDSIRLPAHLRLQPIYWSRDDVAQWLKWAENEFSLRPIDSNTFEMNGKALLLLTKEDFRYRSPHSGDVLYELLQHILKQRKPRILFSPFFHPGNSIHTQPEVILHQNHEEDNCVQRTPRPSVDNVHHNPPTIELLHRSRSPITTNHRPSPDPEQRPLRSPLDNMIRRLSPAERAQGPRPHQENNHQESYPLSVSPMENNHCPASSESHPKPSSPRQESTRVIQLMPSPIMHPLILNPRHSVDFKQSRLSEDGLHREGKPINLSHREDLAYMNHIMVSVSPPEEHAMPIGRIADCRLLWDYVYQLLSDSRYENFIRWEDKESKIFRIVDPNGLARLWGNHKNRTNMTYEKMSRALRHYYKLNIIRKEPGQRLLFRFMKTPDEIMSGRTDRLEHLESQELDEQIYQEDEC
sequence,measurement,setting,value
TATTAT,binding signal,FEV,"1.12 fold enrichment (6-mer frequency, TF over GST control)"
same,binding signal,ETV5,"1.3 fold enrichment (6-mer frequency, TF over GST control)"
same,binding signal,HSF1,"1.69 fold enrichment (6-mer frequency, TF over GST control)"
same,binding signal,SPIC,"1.35 fold enrichment (6-mer frequency, TF over GST control)"
same,binding signal,ELF4,"1.27 fold enrichment (6-mer frequency, TF over GST control)"
same,binding signal,ELK4,"1.35 fold enrichment (6-mer frequency, TF over GST control)"
same,binding signal,ETV2,"1.32 fold enrichment (6-mer frequency, TF over GST control)"
same,binding signal,ELF3,"1.3 fold enrichment (6-mer frequency, TF over GST control)"
same,binding signal,CRX,"2.4 fold enrichment (6-mer frequency, TF over GST control)"
same,binding signal,ETV1,"1.26 fold enrichment (6-mer frequency, TF over GST control)"
same,binding signal,ERF,"1.19 fold enrichment (6-mer frequency, TF over GST control)"
same,binding signal,ETV3L,"1.24 fold enrichment (6-mer frequency, TF over GST control)"
same,binding signal,ETS2,"1.16 fold enrichment (6-mer frequency, TF over GST control)"
same,binding signal,SPDEF,"1.29 fold enrichment (6-mer frequency, TF over GST control)"
same,binding signal,ETV7,"1.28 fold enrichment (6-mer frequency, TF over GST control)"
same,binding signal,ELF5,"1.2 fold enrichment (6-mer frequency, TF over GST control)"
same,binding signal,ETV3,"1.27 fold enrichment (6-mer frequency, TF over GST control)"
same,binding signal,ETV6,"1.3 fold enrichment (6-mer frequency, TF over GST control)"
